Among the data in the supplement of paper PMC9950053 are habituation values, retold here.

Counter-ions that a name gives are not always drawn.

In the test the test system is Danio rerio larvae (5 dpf). Description: habituation (activity change first vs second 5 min of 1-s interval sound, period 17) minus DMSO control (percentage points); higher = larger habituation measure than DMSO larvae. Particulars: 10 µM; exposure time: 3 h pre-incubation + 3 h imaging. As to the method: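 Wild-type 5 dpf zebrafish larvae (n=48 per drug, 96-well plates, 28.5 °C) were exposed to Tocris FDA-approved library compounds at 10 µM (0.1% DMSO) for 3 h before and 3 h during imaging. Images were taken every 6 s during visual (moving coloured lines) and acoustic stimuli, and larvae were tracked with the DeepLabCut-based Z-LaP Tracker. Each behavioural measure is the treated-group mean minus the DMSO vehicle control mean (n=844), in percentage points. This mapping covers compounds with 4-character plate codes.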
Regarding `CC(C)C[C@H]1C(=O)N2CCC[C@H]2[C@]2(O)O[C@](NC(=O)[C@@H]3C=C4c5cccc6[nH]c(Br)c(c56)C[C@H]4N(C)C3)(C(C)C)C(=O)N12` [Bromocriptine mesylate], the habituation was -1.05.

In the case of `O=c1[nH]c2ccccc2n1C1CCN(CCCC(c2ccc(F)cc2)c2ccc(F)cc2)CC1` [Pimozide], the habituation was -10.2.

On to `CC[C@@H](C(N)=O)N1CCCC1=O` [Levetiracetam], for which the habituation was -2.

For `COc1cc2c(cc1OC)C1CC(=O)C(CC(C)C)CN1CC2` (stereo unspecified) [Tetrabenazine], the habituation came out at 0.576.

Turning to `CC(O)(CS(=O)(=O)c1ccc(F)cc1)C(=O)Nc1ccc(C#N)c(C(F)(F)F)c1` (stereo unspecified) [Bicalutamide], the habituation was -6.13.

As to `N[C@@H]1C[C@H]1c1ccccc1` [Tranylcypromine hydrochloride], the habituation is -2.8.

With `CN1C[C@H](C(=O)N[C@]2(C)O[C@@]3(O)[C@@H]4CCCN4C(=O)[C@H](Cc4ccccc4)N3C2=O)C[C@@H]2c3cccc4[nH]cc(c34)C[C@H]21` [Dihydroergotamine mesylate], the habituation is 2.38.

On to `CCN(C)C(=O)Oc1cccc([C@H](C)N(C)C)c1` [Rivastigmine tartrate], for which the habituation was 0.0925.

In the case of `Cc1cccc([C@H](C)c2c[nH]cn2)c1C` [Dexmedetomidine hydrochloride], the habituation was -10.4.

Consider `C=CCN1C[C@H](C(=O)N(CCCN(C)C)C(=O)NCC)C[C@@H]2c3cccc4[nH]cc(c34)C[C@H]21` [Cabergoline], for which the habituation was determined as 5.7.

Turning to `C=C1C[C@@H]2[C@H](CC[C@]3(C)C(=O)CC[C@@H]23)[C@@]2(C)C=CC(=O)C=C12` [Exemestane], the habituation was -2.71.
